# From PubChem BioAssay
# DAX1 inh-1 = DAX1 (NR0B1) inhibitors on StAR promoter, primary screen, cell-based, luminescence, SF-1 (NR5A1), full-length DAX-1; AID 652010, 2013; inhibition, % at 6.8 µM; HEK293T StAR-luciferase reporter, SF-1/DAX-1 repression relief; 370,000 tested, 1.1% active;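 active means inhibition above the mean over all tested compounds plus 3 SD, cut at about 3.6% in these data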;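 further: 0% = DAX-1 cells with DMSO and 100% = cells lacking DAX-1 with DMSO; higher inhibition means more luminescence from relief of DAX-1 repression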
# DAX1 inh-2 = DAX1 (NR0B1) inhibitors, primary screen, cell-based, HEK293, Gal4-DAX1, luciferase luminescence; inhibition, % at 6.75 µM; HEK293 Gal4-DAX1 luciferase reporter; 340,000 tested, 0.99% active; Nuclear receptor subfamily 0 group B member 1 (Homo sapiens), P51843; AID 504766, 2011;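 active means inhibition above the mean over all tested compounds plus 3 SD, cut at about 4.2% in these data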;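 further: 0% = DAX1-transfected cells with DMSO and 100% = empty-vector control cells with DMSO; inhibition shows as a rise in luminescence from relieved DAX1 repression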
# Target sequence (P51843 207-470 limits assumed): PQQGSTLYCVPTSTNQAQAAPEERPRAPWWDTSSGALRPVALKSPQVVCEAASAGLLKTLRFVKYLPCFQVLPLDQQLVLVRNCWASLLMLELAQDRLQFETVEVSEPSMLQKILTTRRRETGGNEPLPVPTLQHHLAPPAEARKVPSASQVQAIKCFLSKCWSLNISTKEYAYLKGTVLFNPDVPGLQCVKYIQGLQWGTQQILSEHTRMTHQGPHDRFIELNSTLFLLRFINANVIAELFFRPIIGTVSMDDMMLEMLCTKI
# hgDAF-12 ag = H. glycines DAF-12 receptor agonists, primary screen, cell-based, luminescence, HEK293, GAL4 fusion, UAS-luciferase. HEK293 GAL4-hgDAF12 UAS-luciferase reporter, agonist luminescence; normalized to butyrate control. AID 687014, 2013. activation, % at 6.8 µM. Nuclear hormone receptor DAF-12 (Heterodera glycines), GAL4 fusion. 370,000 tested, 1.8% active;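 active means activation above a cutoff set at the mean of all screened compounds plus 3 SD, cut at about 10% in these data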;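 further: 0% = DMSO wells and 100% = sodium butyrate wells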
# hcDAF-12 act = H. contortus DAF-12 nuclear receptor activators, primary screen, cell-based, luminescence, HEK293, lit1-tk-luc reporter. AID 652067, 2013. 370,000 tested, 1.4% active. activation, % at 6.8 µM. HEK293 hcDAF-12 lit1-tk-luc reporter; 0% DMSO, 100% Δ7-dafachronic acid;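 active means activation above the mean of all tested compounds plus 3 SD, cut at about 5.5% in these data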;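 further: 100% = response to 3 µM Δ7-dafachronic acid high control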
# ssDAF12 agonist = S. stercoralis DAF-12 nuclear receptor activators, primary screen, cell-based, luminescence, HEK293, GRIP1 co-expression, lit1-tk-luc. HEK293 ssDAF-12/GRIP1 lit1-tk-luc reporter; % of 3 µM dafachronic acid response. activation, % at 6.8 µM. 370,000 tested, 1% active. AID 652126, 2013;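 active means activation above the mean over all tested compounds plus 3 SD, cut at about 0.9% in these data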;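 further: 0% = DMSO-only wells and 100% = 3 µM delta7-dafachronic acid wells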
# The depositor's hits bear a star; · = not tested or not shown. Most compounds without a hit are left out; they make up all but 4.1% or so of the library.
SMILES,DAX1 inh-1,DAX1 inh-2,hgDAF-12 ag,hcDAF-12 act,ssDAF12 agonist
Cn1ncc(N=Cc2ccccc2)c1C(N)=O,0,0,-1,-1,-1
Nc1nnc(/C=C/c2ccccc2Cl)s1,1,1,12*,3,-1
Cc1ccc(N/C=C/C(=O)c2ccco2)c(O)c1,1,6.1*,0,-1,-2
O=C(Nc1ccc2c(c1)OCO2)Nc1ccc(F)cc1F,3,2,11*,0,-1
Cc1cc(=O)n2[nH]cc(-c3ccccc3)c2n1,0,1,-1,-1,-1
CCOC(=O)CSc1nc2cc(OCC)ccc2cc1C#N,2,1,11*,2,0
O=C(Nc1nc(-c2ccccc2)ns1)c1ccncc1,-1,8.4*,2,0,0
O=c1c(Cl)c(N2CCOCC2)cnn1-c1nc2ccccc2[nH]1,4.2*,3,5,2,-1
NNC(=O)C(=O)NCCCN1CCOCC1,0,5.7*,-3,2,-1
Cc1cc(C(=O)COC(=O)c2n[nH]c3ccccc23)c(C)n1C,4.5*,2,17*,8.1*,1.2*
CC(=O)NNC(=O)c1[nH]c2ccc(Cl)cc2c1-c1ccccc1,0,5.0*,1,-1,-1
Cc1ccccc1C(=O)Nc1ccc(Cl)cn1,1,3,10,2,-1
O=C(Nc1nc2ccccc2[nH]1)c1ccc(OC(F)F)cc1,1,-2,11*,3,0
O=C(Nc1ccc2c(c1)C(=O)NC2=O)c1ccc2ncsc2c1,1,-1,6,0,-1
COc1ccc(C(C(=O)N(C)C2CCCC2)N(Cc2ccc(F)cc2)C(=O)c2cc(C)on2)cc1OC (stereo unspecified),-1,·,0,-2,-2
COC(=O)c1cc(-c2ccc(F)cc2OCc2ccccc2)c(=O)n2c1CCC2,1,·,-1,1,-1
CCc1nnc(NC(=O)CSc2nc3c(cc2C#N)CCC3)s1,2,0,10,1,0
CC(OC(=O)c1nccnc1N)C(=O)Nc1ccc(S(=O)(=O)N2CCCC2)cc1 (stereo unspecified),1,4.6*,-1,-1,-1
CCOC(=O)CNC(=O)CSc1nnc(-c2ccc(C(C)(C)C)cc2)n1-c1ccc(Cl)cc1,0,·,-3,-3,-1
N#Cc1ccc(C=NN2CCCCCC2)cc1,3.8*,2,8,1,0
Nc1c(-c2ccc(Cl)cc2)nnn1-c1ccccc1,2,3,11*,2,-1
CCn1c(=O)[nH]c2ccccc2c1=O,1,1,-3,0,-1
O=C(CCNS(=O)(=O)c1ccc(OC(F)(F)F)cc1)Nc1cccc(S(=O)(=O)N2CCCC2)c1,0,0,-3,-1,-1
CCn1c(SCC(=O)Nc2ccc(C(C)=O)cc2)nc2c([nH]c3ccccc32)c1=O,1,0,4,5.8*,0
CN(CC(O)COCc1cccs1)C1CCCCC1 (stereo unspecified),0,3,12*,-1,-1
SMILES,DAX1 inh-1,DAX1 inh-2,hgDAF-12 ag,hcDAF-12 act,ssDAF12 agonist
O=C(NNC(=O)c1ccncc1)Nc1ccc(N=Nc2ccccc2)cc1,2,0,10*,5,1
Cc1ccccc1/C=C/C1=NCCN1,-1,-1,-4,0,1.2*
O=C(CSc1nnc(-c2ccncc2)n1-c1ccccc1)Nc1cccc2ccccc12,0,·,0,0,-2
O=C(N[C@H](C(=O)N1CCC[C@H]1C(=O)NCc1ccccc1)C1CCCCC1)c1ccc(Cl)cc1Cl,-1,·,-2,-1,-1
C#Cc1cccc(OC[C@@H](O)CN2CCC(C(O)(c3ccccc3)c3ccccc3)CC2)c1,0,·,3,-1,-1
Fc1ccc(-c2n[nH]c(=S)n2N=Cc2ccc(-c3ccccc3)cc2)cc1,-1,·,2,0,0
CN(c1ccc(NC(=O)Cc2c[nH]c3ccccc23)cc1)c1ccccn1,0,·,-1,2,0
Cc1cc(C)n2c(Nc3ccc4c(c3)OCCO4)c(-c3ccc(F)cc3)nc2n1,4.3*,·,6,3,0
O=C(Nc1nc(-c2nc3ccccc3s2)cs1)C1COc2ccccc2O1 (stereo unspecified),1,2,3,4,-1
Cc1noc(C)c1C(=O)Nc1ccc(N(C)C)cc1,0,1,-1,-2,-1
CCN(CC)C(=O)c1cc2sc3ccccc3c2s1,1,2,12*,1,-1
Cc1ccccc1CS(=O)(=O)Cc1ccc(C(=O)Nc2c(C)cccc2C)o1,-1,·,-1,-3,-1
O=C(OC12CCCN(C1)/C(=C/c1ccncc1)C2)c1ccco1 (stereo unspecified),-1,·,-3,-4,-1
C/C(C=NNC(=O)c1cc(-c2ccc(C)c(C)c2)n[nH]1)=C/c1ccco1,-3,·,4,-2,-2
O=C(N/N=C/c1ccc(Br)s1)Nc1ccccc1,1,0,11*,3,-1
c1ccc(-c2nnc(-c3ccccc3)nn2)cc1,1,·,9,5,1.0*
COC(=O)C(Cc1c[nH]c2ccccc12)NC(=O)c1ccccc1Br (stereo unspecified),0,1,3,3,1.1*
